Assay results taken from the supplement of paper PMC8975748.
Structures can show the parent of a compound that is named as a salt. ± gives the standard deviation of the averaged measurements.

System: Saccharomyces cerevisiae BY4741 SeMeCo community
Experiment: mean cell size (pixel area) (pixels); higher = larger cells
Conditions: 10 µM; 24 h; SM minimal medium
Summary of the method: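 Mean cell pixel area per well was determined by automated confocal microscopy with Harmony analysis of paraformaldehyde-fixed cells. The cells, a Saccharomyces cerevisiae BY4741 community of four plasmids that each complement one auxotrophy and carry a fluorescent marker, were incubated for 24 h with drug at a final 10 µM in SM medium in 384-well plates. Numbers are averaged over 3 replicates. Same SeMeCo high-content imaging drug screen: Selleck FDA-approved drugs at 10 µM, 24 h in SM medium, 384-well plates, 3 replicates.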

SMILES	mean cell size
CC(C(=O)O)c1ccc(C(=O)c2cccs2)cc1 (stereo unspecified) [Suprofen]	12.4 ± 0.17
COc1cccc2c1C(=O)c1c(O)c3c(c(O)c1C2=O)C[C@@](O)(C(=O)CO)C[C@@H]3O[C@H]1C[C@H](N)[C@H](O[C@@H]2CCCCO2)[C@H](C)O1 [Pirarubicin]	12.3 ± 0.17
N=C(N)NC(=N)N1CCOCC1 [Moroxydine HCl]	12.4 ± 0.078
Nc1c(CC(=O)O)cccc1C(=O)c1ccccc1 [Amfenac Sodium Monohydrate]	12.78 ± 0.078
CN1CCN(c2c(F)cc3c(=O)c(C(=O)O)cn4c3c2OCN4C)CC1 [Marbofloxacin]	12.1 ± 0.38
CN1CCOC(c2ccccc2)c2ccccc2C1 (stereo unspecified) [Nefopam HCl]	12.1 ± 0.25
COc1ccc(C(C)=O)c(O)c1 [Paeonol]	12.4 ± 0.15
Cc1ccc2c(Cl)cc(Cl)c(O)c2n1 [Chlorquinaldol]	14.5 ± 0.18
NC[C@@H]1O[C@H](O[C@H]2[C@@H](O)[C@H](O[C@@H]3[C@@H](O)[C@H](N)C[C@H](N)[C@H]3O[C@H]3O[C@H](CO)[C@@H](O)[C@H](O)[C@H]3N)O[C@@H]2CO)[C@H](N)[C@@H](O)[C@@H]1O [Paromomycin Sulfate]	12.31 ± 0.12
CCNC(=O)[C@@H]1CCCN1C(=O)[C@H](CCCNC(=N)N)NC(=O)[C@H](CC(C)C)NC(=O)[C@@H](CC(C)C)NC(=O)[C@H](Cc1ccc(O)cc1)NC(=O)[C@H](CO)NC(=O)[C@H](Cc1c[nH]c2ccccc12)NC(=O)[C@H](Cc1c[nH]cn1)NC(=O)[C@@H]1CCC(=O)N1 [Leuprolide Acetate]	12.5 ± 0.15
COc1cc(NS(=O)(=O)c2ccc(N)cc2)nc(OC)n1 [SulfadiMethoxine sodium]	12.4 ± 0.15
CCN1CCN(c2cc3c(cc2F)c(=O)c(C(=O)O)cn3C2CC2)CC1 [Enrofloxacin]	12.04 ± 0.1
O=C1CN(/N=C/c2ccc(-c3ccc([N+](=O)[O-])cc3)o2)C(=O)N1 [Dantrolene sodium]	12.4 ± 0.18
Cc1cc(-c2ccc(/N=N/c3ccc4c(S(=O)(=O)O)cc(S(=O)(=O)O)c(N)c4c3O)c(C)c2)ccc1/N=N/c1ccc2c(S(=O)(=O)O)cc(S(=O)(=O)O)c(N)c2c1O [Evans Blue]	13.5 ± 0.98
NC[C@H]1O[C@H](O[C@H]2[C@H](O)[C@@H](O[C@H]3O[C@H](CO)[C@@H](O)[C@H](N)[C@H]3O)[C@H](N)C[C@@H]2N)[C@H](N)C[C@@H]1O [Tobramycin]	11.72 ± 0.043
CCc1cccc2c3c([nH]c12)C(CC)(CC(=O)O)OCC3 (stereo unspecified) [Etodolac]	12.5 ± 0.19
CO[C@H]1C[C@@H]2CC[C@@H](C)[C@@](O)(O2)C(=O)C(=O)N2CCCC[C@H]2C(=O)O[C@H]([C@H](C)C[C@@H]2CC[C@@H](OP(C)(C)=O)[C@H](OC)C2)CC(=O)[C@H](C)/C=C(\C)[C@@H](O)[C@@H](OC)C(=O)[C@H](C)C[C@H](C)/C=C/C=C/C=C/1C [Ridaforolimus (Deforolimus, MK-8669)]	14.2 ± 0.11
CC1=CC[C@@](O)(C(C)C)CC1 [Terpinen-4-ol]	12.39 ± 0.073

SMILES	mean cell size
CC[C@@H]1/C=C(\C)C[C@H](C)C[C@H](OC)[C@H]2O[C@@](O)(C(=O)C(=O)N3CCCC[C@H]3C(=O)O[C@H](/C(C)=C/[C@@H]3CC[C@H](Cl)[C@H](OC)C3)[C@H](C)[C@@H](O)CC1=O)[C@H](C)C[C@@H]2OC [Pimecrolimus]	11.6 ± 0.16
CC[N+](CC)(CC)CCOc1cccc(OCC[N+](CC)(CC)CC)c1OCC[N+](CC)(CC)CC [Gallamine Triethiodide]	12.6 ± 0.14
CN1[C@@H](CC(=O)c2ccccc2)CCC[C@H]1C[C@H](O)c1ccccc1 [Lobeline hydrochloride]	12.5 ± 0.23
OC[C@H]1O[C@H](OCC2O[C@@H](O)[C@H](O)[C@@H](O)[C@@H]2O)[C@H](O)[C@@H](O)[C@H]1O (stereo partly specified) [Melibiose]	12.5 ± 0.29
C[N+](C)(C)CCO.[Cl-] [Choline Chloride]	12 ± 0.25
COC(=O)C1=C(C#N)NC(C)=C(C(=O)OC(C)C)C1c1cccc([N+](=O)[O-])c1 (stereo unspecified) [Nilvadipine]	12.6 ± 0.18
CC(=O)O[C@]1(C(C)=O)CC[C@H]2[C@@H]3C[C@H](C)C4=CC(=O)CC[C@]4(C)[C@H]3CC[C@@]21C [Medroxyprogesterone acetate]	12.6 ± 0.18
O=C(c1ccc(F)cc1)C1CCN(CCn2c(=O)[nH]c3ccccc3c2=O)CC1 [Ketanserin]	12.33 ± 0.039
Cc1onc(-c2c(Cl)cccc2Cl)c1C(=O)N[C@@H]1C(=O)N2[C@@H]1SC(C)(C)[C@@H]2C(=O)O [Dicloxacillin Sodium]	12.4 ± 0.18
C=CC[N+]1([C@H]2C[C@H]3[C@@H]4CC[C@H]5C[C@H](O)[C@@H](N6CCOCC6)C[C@]5(C)[C@H]4CC[C@]3(C)[C@H]2OC(C)=O)CCCC1 [Rocuronium Bromide]	12.44 ± 0.065
CCn1cc(C(=O)O)c(=O)c2cc(F)c(N3CCNCC3)cc21 [Norfloxacin]	12.3 ± 0.21
CN1CCC(=C2c3ccccc3CCc3sccc32)CC1 [Pizotifen Malate]	12.5 ± 0.16
CC1(C)S[C@@H]2[C@H](NC(=O)[C@H](NC(=O)N3CCN(S(C)(=O)=O)C3=O)c3ccccc3)C(=O)N2[C@H]1C(=O)O [Mezlocillin Sodium]	12.5 ± 0.21
Cc1c(OCC(F)(F)F)ccnc1C[S@@+]([O-])c1nc2ccccc2[nH]1 [Dexlansoprazole]	12.3 ± 0.13
Cc1nc(C)c(Cl)c(O)c1Cl [Clopidol]	12.22 ± 0.083
O=C(CCCN1CCN(c2ccccn2)CC1)c1ccc(F)cc1 [Azaperone]	12.29 ± 0.072
COc1ccc(C(=O)NCc2ccc(OCCN(C)C)cc2)cc1OC [Itopride hydrochloride]	12.4 ± 0.13
CSCC1CN(/N=C/c2ccc([N+](=O)[O-])o2)C(=O)O1 (stereo unspecified) [Nifuratel]	13.05 ± 0.13
